Laboratory results: PubChem BioAssay (NCATS)
Results filed as inconclusive are left out. The source made the active and inactive calls. Calls come from the whole dose curve; as a rule, active = well fitted curve in the direction sought with a large enough effect; inconclusive = small, poorly fitted or top-dose-only effect, or another doubt; inactive = no such curve, though single readings can be large; an effect the other way counts as inactive or inconclusive.

Key:
[1] = Quantitative High-Throughput drug screen in 47 multiple myeloma cell lines against the NCATS MIPE library collection: Karpas25_ECACC cell viability assay (AID 1918968; note: nearly all actives have a fitted effect of over 35% in size)
Method in brief: (§1)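 CellTiter-Glo luminescence (ATP) after 48 h compound exposure, 37C/5% CO2; 500 cells/well; MIPE 4.0 approved/investigational drugs pinned in; DMSO = 100%, media only = 0% viability.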

[2] = Quantitative High-Throughput drug screen in 47 multiple myeloma cell lines against the NCATS MIPE library collection: KMS27_JCRB cell viability assay (AID 1918970); conditions: KMS27 myeloma cells, CellTiter-Glo ATP viability, 48 h; viability (% of DMSO): at 45.8 µM (top of the series); note: nearly all actives have a fitted effect of over 30% in size
Method in brief: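 Luminescent ATP read-out (CellTiter-Glo, 5 min at room temperature) after 48 h compound exposure of 500 KMS27_JCRB cells per well; DMSO wells define full viability and media-only wells zero.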

[3] = Quantitative High-Throughput drug screen in 47 multiple myeloma cell lines against the NCATS MIPE library collection: KMS12BM_JCRB cell viability assay (AID 1918971); note: nearly all actives have a fitted effect of over 35% in size
Method in brief: (§2)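 Luminescent ATP measurement with CellTiter-Glo gives viability, scaled between DMSO-only wells (100%) and media-only wells (0%). Cells, 500 per well, faced library compounds for 48 hours at 37C.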

[4] = Quantitative High-Throughput drug screen in 47 multiple myeloma cell lines against the NCATS MIPE library collection: KMS26_JCRB cell viability assay (AID 1918975); note: nearly all actives have a fitted effect of over 45% in size
Method in brief: as §2

[5] = Quantitative High-Throughput drug screen in 47 multiple myeloma cell lines against the NCATS MIPE library collection: NCIH929_DSMZ cell viability assay (AID 1918978); note: nearly all actives have a fitted effect of over 35% in size
Method in brief: (§3)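 MIPE 4.0 approved/investigational drugs; 500 cells/well; 48 h 37 °C humidified 5% CO2; CTG luminescence readout; DMSO = 100%, media = 0% viability.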

[6] = Quantitative High-Throughput drug screen in 47 multiple myeloma cell lines against the NCATS MIPE library collection: MOLP8_DSMZ cell viability assay (AID 1918977); note: nearly all actives have a fitted effect of over 45% in size
Method in brief: as §3

[7] = Quantitative High-Throughput drug screen in 47 multiple myeloma cell lines against the NCATS MIPE library collection: KMS12PE_JCRB cell viability assay (AID 1918972); note: nearly all actives have a fitted effect of over 30% in size
Method in brief: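 Approved and investigational drugs from MIPE 4.0 were added by pin tool to 500 cells per well. After 48 hours at 37C, ATP-based CellTiter-Glo luminescence indicated remaining viability.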

[8] = Quantitative High-Throughput drug screen in 47 multiple myeloma cell lines against the NCATS MIPE library collection: KMS20_JCRB cell viability assay (AID 1918973); note: nearly all actives have a fitted effect of over 45% in size
Method in brief: as §1

[9] = Quantitative High-Throughput drug screen in 47 multiple myeloma cell lines against the NCATS MIPE library collection: MMM1_PLB cell viability assay (AID 1918976); note: nearly all actives have a fitted effect of over 35% in size
Method in brief: as §3

[10] = Quantitative High-Throughput drug screen in 47 multiple myeloma cell lines against the NCATS MIPE library collection: KMS21BM_JCRB cell viability assay (AID 1918974); conditions: ATP luminescence, 48 h; viability: at 45.8 µM (top of the series)
Method in brief: as §1
Potency is the fitted concentration of half-maximal effect.

SMILES | Potency [1] | Potency [2] | Potency [3] | Potency [4] | Potency [5] | Potency [6] | Potency [7] | Potency [8] | Potency [9] | viability [10] | Potency [10]
CCCCCCCCCCCCc1ccc(S(=O)(=O)Nc2nncs2)cc1 | inactive | inactive | inactive | inactive | inactive | – | – | – | – | – | –
CCN(C(=O)c1c(O)c2c(Cl)cccc2n(C)c1=O)c1ccccc1 | inactive | 16.6 µM (active) | inactive | – | inactive | inactive | – | – | – | – | –
COC1=C(OC)C(=O)C(CC=C(C)CCC=C(C)CCC=C(C)CCC=C(C)CCC=C(C)CCC=C(C)CCC=C(C)CCC=C(C)CCC=C(C)CCC=C(C)C)=C(C)C1=O | inactive | inactive | – | inactive | inactive | inactive | inactive | – | – | – | –
CCOC(=O)C=C[C@H](C[C@@H]1CCNC1=O)NC(=O)[C@@H](CC(=O)[C@@H](NC(=O)c1cc(C)on1)C(C)C)Cc1ccc(F)cc1 | inactive | inactive | – | inactive | inactive | – | inactive | inactive | – | – | –
CCC[C@H]1C[C@H](C(=O)N[C@@H]([C@@H]2O[C@@H](SC)[C@@H](O)[C@@H](O)[C@@H]2O)[C@H](C)Cl)N(C)C1 | inactive | inactive | – | – | inactive | inactive | inactive | inactive | – | – | –
C=Cc1c(C)c2cc3nc(cc4[nH]c(cc5nc(cc1[nH]2)C(C)=C5CCC(=O)O)c(CCC(=O)OC)c4C)[C@@]1(C)C3=CC=C(C(=O)OC)[C@H]1C(=O)OC | 0.132 µM (active) | 0.132 µM (active) | 0.187 µM (active) | 0.743 µM (active) | 0.0833 µM (active) | 2.09 µM (active) | – | 0.148 µM (active) | 0.332 µM (active) | – | –
OCC(O)C(O)C(O)CO (configuration not stated) | inactive | inactive | – | inactive | inactive | – | inactive | – | – | – | –
C=C1C(=CC=C2CCC[C@]3(C)[C@@H]([C@H](C)CCCC(C)(C)O)CC[C@@H]23)C[C@@H](O)C[C@@H]1O | 5.9 µM (active) | 1.66 µM (active) | 20.9 µM (active) | 18.7 µM (active) | 3.72 µM (active) | 16.6 µM (active) | – | – | 20.9 µM (active) | – | –
CC(=O)SCC(Cc1ccccc1)C(=O)NCC(=O)OCc1ccccc1 (configuration not stated) | 1.05 µM (active) | 0.662 µM (active) | 2.35 µM (active) | – | 1.05 µM (active) | – | – | 2.35 µM (active) | 7.43 µM (active) | – | –
CC(=O)O[C@@]12CO[C@H]1C[C@H](O)[C@@]1(C)C(=O)[C@H](O)C3=C(C)[C@@H](OC(=O)C(O)[C@@H](NC(=O)OC(C)(C)C)c4ccccc4)C[C@@](O)([C@@H](OC(=O)c4ccccc4)[C@@H]21)C3(C)C (some centres not stated) | inactive | inactive | inactive | – | inactive | inactive | – | – | – | – | –
CN1C(C(=O)Nc2ccccn2)=C(O)c2sc(Cl)cc2S1(=O)=O | 2.64 µM (active) | inactive | – | 14.8 µM (active) | 1.66 µM (active) | – | inactive | 2.09 µM (active) | 20.9 µM (active) | – | –
C=C1C(=O)O[C@H]2[C@@H]1CCC(C)=CCC[C@@]1(C)O[C@@H]21 | 1.05 µM (active) | 9.35 µM (active) | 8.33 µM (active) | 3.72 µM (active) | 2.96 µM (active) | – | – | 1.66 µM (active) | 13.2 µM (active) | – | –
N#CC(=C(N)Sc1ccc(N)cc1)c1ccccc1C(F)(F)F | 13.2 µM (active) | inactive | 7.43 µM (active) | – | 1.05 µM (active) | – | – | 0.469 µM (active) | inactive | – | –
Cn1cnc(=N)c2[nH]cnc21 | 0.0743 µM (active) | 0.059 µM (active) | 0.105 µM (active) | – | 0.132 µM (active) | 0.0418 µM (active) | – | 0.0526 µM (active) | 0.148 µM (active) | – | –
CC(C)C[C@H](NC(=O)CNC(=O)c1cc(Cl)ccc1Cl)B1OC(=O)CC(CC(=O)O)(C(=O)O)O1 (some centres not stated) | 0.0296 µM (active) | 0.0833 µM (active) | 0.0833 µM (active) | 0.0935 µM (active) | 0.0332 µM (active) | 0.0469 µM (active) | – | 0.166 µM (active) | 6.62 µM (active) | – | –
CCCCC(=O)O[C@]1(C(=O)CO)[C@@H](C)C[C@H]2[C@@H]3CCC4=CC(=O)C=C[C@]4(C)[C@@]3(F)[C@@H](O)C[C@@]21C | 0.0148 µM (active) | 11.8 µM (active) | inactive | – | inactive | 0.526 µM (active) | – | – | inactive | 131% (active) | –

SMILES | Potency [1] | Potency [2] | Potency [3] | Potency [4] | Potency [5] | Potency [6] | Potency [7] | Potency [8] | Potency [9] | viability [10] | Potency [10]
CS(=O)(=O)N1CCc2c(-c3cnc(N)nc3)nc(N3CCOCC3)nc21 | 0.105 µM (active) | 0.0235 µM (active) | 0.935 µM (active) | 0.132 µM (active) | 0.0209 µM (active) | – | – | – | 0.148 µM (active) | – | –
O=c1[nH]c(=O)n([C@H]2C[C@@H](O)[C@@H](CO)O2)cc1C=CBr | inactive | inactive | – | – | – | inactive | inactive | inactive | – | – | –
O=C1NC(=O)[C@@H](c2cn3c4c(cccc24)CCC3)[C@H]1c1c[nH]c2ccccc12 | 0.833 µM (active) | 0.0833 µM (active) | 0.209 µM (active) | 16.6 µM (active) | 11.8 µM (active) | – | – | 0.105 µM (active) | – | – | –
COC(=O)[C@@H]1CC2=CC(=O)CC[C@]2(C)[C@@]23O[C@@H]2C[C@@]2(C)[C@H](CC[C@@]24CCC(=O)O4)[C@@H]13 | inactive | inactive | – | – | inactive | inactive | inactive | inactive | – | – | –
CC(C)NC[C@@H](C(=O)N1CCN(c2ncnc3c2[C@H](C)C[C@H]3O)CC1)c1ccc(Cl)cc1 | 0.469 µM (active) | 1.87 µM (active) | 6.62 µM (active) | 1.32 µM (active) | 0.105 µM (active) | 0.296 µM (active) | – | 0.743 µM (active) | 0.0264 µM (active) | – | –
Nc1nc(=O)n([C@H]2CSC(CO)O2)cc1F (some centres not stated) | inactive | inactive | inactive | inactive | inactive | – | – | inactive | – | – | –
OCc1ccccc1O[C@@H]1O[C@H](CO)[C@H](O)[C@H](O)[C@H]1O | inactive | inactive | – | inactive | 11.8 µM (active) | – | inactive | inactive | – | – | –
CC[C@H]1OC(=O)[C@H](C)[C@@H](O[C@H]2C[C@@](C)(OC)[C@@H](O)[C@H](C)O2)[C@H](C)[C@@H](O[C@@H]2O[C@H](C)C[C@H](N(C)C)[C@@H]2O)[C@](C)(OC)C[C@@H](C)C(=O)[C@H](C)[C@@H](O)[C@]1(C)O | inactive | inactive | – | inactive | inactive | – | inactive | inactive | inactive | – | –
COc1ccc([C@@H]2CNC(=O)C2)cc1OC1CCCC1 | 3.32 µM (active) | 26.4 µM (active) | inactive | – | 4.18 µM (active) | – | – | 3.72 µM (active) | – | – | –
OC[C@@H](O)[C@@H](O)[C@H](O)[C@@H](O)CO | inactive | inactive | inactive | inactive | inactive | inactive | – | – | – | – | –
COc1cc(C(=O)NC2CCN(C)CC2)ccc1Nc1ncc2c(n1)N(C1CCCC1)CCC(=O)N2C(C)C | 20.9 µM (active) | 5.9 µM (active) | – | – | 10.5 µM (active) | – | 13.2 µM (active) | 16.6 µM (active) | – | – | 3.72 µM (active)
COc1cc(N2CCC(C(N)=O)CC2)ccc1Nc1nc(N)c(Cl)c(Nc2ccccc2S(=O)(=O)C(C)C)n1 | 0.235 µM (active) | 0.264 µM (active) | 2.64 µM (active) | 1.87 µM (active) | 0.0935 µM (active) | – | – | 0.001 µM (active) | 0.209 µM (active) | – | –
NC(=O)N1CCC(CC(=O)N2CCC([C@H]3c4ncc(Br)cc4CCc4cc(Cl)cc(Br)c43)CC2)CC1 | 14.8 µM (active) | – | 18.7 µM (active) | 20.9 µM (active) | – | – | 11.8 µM (active) | – | 16.6 µM (active) | – | 13.2 µM (active)
CCNC(=O)Nc1ccc(-c2nc3c(c(N4CCOC[C@H]4C)n2)CCN(C2COC2)C3)cc1 | 0.935 µM (active) | – | 1.18 µM (active) | 1.66 µM (active) | 0.526 µM (active) | 0.833 µM (active) | 5.26 µM (active) | – | 0.418 µM (active) | – | 2.35 µM (active)
CNC(=O)Nc1ccc(-c2nc(N3CC4CCC(C3)O4)c3cnn(C4CCC5(CC4)OCCO5)c3n2)cc1 | 0.0105 µM (active) | – | 0.0066 µM (active) | 1.18 µM (active) | – | 0.0093 µM (active) | 0.0743 µM (active) | 0.0105 µM (active) | 0.0093 µM (active) | – | 0.0418 µM (active)
